According to PubChem BioAssay (EPA / NIEHS):
Inconclusive results are not listed. Activity calls are given as the source filed them. How the source made its calls: active means hit-call score of the fitted dose curve at least 0.9, where 1 is the maximum; inconclusive means response in the unintended direction; inactive means score below 0.9.

Each compound was assayed against Androgen receptor (Homo sapiens) (UniProt P10275) (assay: ATG_AR_TRANS: Attagene TRANS-FACTORIAL HepG2 Assay for human Androgen Receptor (AR) (AID 2282973)). Details: HepG2 Attagene TRANS-FACTORIAL AR reporter transcription.
Androgen receptor (Homo sapiens), sequence (P10275 whole entry, looked up): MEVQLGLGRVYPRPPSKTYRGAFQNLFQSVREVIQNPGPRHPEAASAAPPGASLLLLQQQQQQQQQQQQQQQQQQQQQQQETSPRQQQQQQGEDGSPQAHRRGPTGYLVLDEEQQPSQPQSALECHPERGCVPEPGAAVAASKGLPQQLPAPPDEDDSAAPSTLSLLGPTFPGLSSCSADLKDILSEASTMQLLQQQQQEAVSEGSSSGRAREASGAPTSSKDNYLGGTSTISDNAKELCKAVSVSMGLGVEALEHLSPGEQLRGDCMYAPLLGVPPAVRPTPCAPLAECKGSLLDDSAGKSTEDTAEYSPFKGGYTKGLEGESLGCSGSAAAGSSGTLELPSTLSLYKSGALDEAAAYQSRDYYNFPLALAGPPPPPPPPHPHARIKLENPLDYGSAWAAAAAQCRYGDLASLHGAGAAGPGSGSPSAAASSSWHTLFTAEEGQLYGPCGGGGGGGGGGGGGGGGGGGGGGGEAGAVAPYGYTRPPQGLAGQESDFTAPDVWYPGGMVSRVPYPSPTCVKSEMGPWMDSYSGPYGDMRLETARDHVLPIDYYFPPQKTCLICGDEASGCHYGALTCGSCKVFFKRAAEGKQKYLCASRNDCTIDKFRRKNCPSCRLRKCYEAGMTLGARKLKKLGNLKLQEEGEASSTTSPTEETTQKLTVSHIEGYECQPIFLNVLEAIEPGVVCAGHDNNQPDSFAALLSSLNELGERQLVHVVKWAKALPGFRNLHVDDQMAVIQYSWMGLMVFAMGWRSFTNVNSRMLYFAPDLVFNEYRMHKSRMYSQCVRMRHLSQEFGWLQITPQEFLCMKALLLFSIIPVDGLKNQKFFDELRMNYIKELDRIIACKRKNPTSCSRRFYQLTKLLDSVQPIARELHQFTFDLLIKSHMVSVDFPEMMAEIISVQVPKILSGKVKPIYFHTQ
Procedure: ATG_TRANS is a cell-based, multiplexed-readout assay that uses HepG2, a human liver cell line, with measurements taken at 24 hours after chemical dosing in a 24-well plate.ATG_AR_TRANS is one of 30 assay component(s) measured or calculated from the ATG_TRANS assay. It is designed to make measurements of mRNA induction, a form of inducible reporter, as detected with fluorescence intensity signals by Reverse transcription polymerase chain reaction (RT-PCR) and Capillary electrophoresis technology.Data from the assay component ATG_AR_TRANS was analyzed into 1 assay endpoint. This assay endpoint, ATG_AR_TRANS, was analyzed in the positive analysis fitting direction relative to DMSO as the negative control and baseline of activity. Using a type of inducible reporter, measures of mRNA for gain-of-signal activity can be used to understand the reporter gene at the transcription factor-level as they relate to the gene AR. Furthermore, this assay endpoint can be referred to as a primary readout, because this assay has produced multiple assay endpoints where this one serves a reporter gene function. To generalize the intended target to other relatable targets, this assay endpoint is annotated to the nuclear receptor intended target family, where the subfamily is steroidal.
Human liver HepG2 cells are transiently transfected with multiple reporter transcription units (MRTUs) in 6-well plates using FuGene 6 reagent (Roche; 3 ml FuGene/1 mg DNA). The MRTU constructs are regulated by a cis-regulating element (promoter). […] A major difference between the CIS and TRANS system is that in CIS activities of endogenous TFs are measured, whereas the TRANS assay evaluates changes in activities of exogenous, chimeric NR-Gal4 proteins. […] At the end of 24 hour incubation, total RNA was isolated using TriZol reagent (Invitrogen). The isolated RNA is then reverse-transcribed using oligo(dT) primer and Mo-MLV reverse transcriptase (Invitrogen) with DNAse I (Ambion) treatment for 30 min. The one-tenth of the produced cDNA was amplified by PCR using Taq DNA polymerase (Invitrogen) and two reporter sequence-specific primers. The PCR products were fluorescently labeled by primer extension with 6-arboxyfluorescein (6-FAM) 5'-labeled reporter sequence-specific primer (2 min at 95 C, 20 s at 68 C and 10 min at 72 C) and these products were digested with 5U of HpaI (New England Biolabs) for 2h at 37 C. The fragments were purified using Qiaquick PCR columns (Qiagen), analyzed on an ABI 3130xL genetic analyzer (Applied Biosystems) with peak positions identified by using a set of X-rhodamine (ROX)-labeled MapMarker1000 molecular weight standards (BioVentures). The raw capillary electrophoresis data was processed using Attagraph software (Attagene).
For CCC1(c2ccc(N)cc2)CCC(=O)NC1=O (centres undefined), the outcome was “inactive”.
For CCCCCCCCc1ccc(O)cc1, the outcome was “inactive”.
With CN(CCCC(=O)c1cccnc1)N=O the outcome was “inactive”.
In the case of Clc1ccc(COC(Cn2ccnc2)c2ccc(Cl)cc2Cl)cc1 (centres undefined), the outcome is reported as “inactive”.
With O=C(c1ccccc1)C(Cl)Cl the outcome was “inactive”.
With CCC(=O)C(CC(C)N(C)C)(c1ccccc1)c1ccccc1 (centres undefined) the outcome was “inactive”.
In the case of CC12CC1(C)C(=O)N(c1cc(Cl)cc(Cl)c1)C2=O (centres undefined), the outcome is reported as “inactive”.
With CCOP(=S)(OCC)Oc1nc(Cl)c(Cl)cc1Cl the outcome was “inactive”.
For O=CC=O, the outcome was “inactive”.
With Cc1ccc2ccccc2c1C the outcome was “inactive”.
In the case of CC(C)CCCCCCOC(=O)c1ccccc1C(=O)OCCCCCCC(C)C, the outcome is reported as “inactive”.
In the case of CCc1ccccc1C, the outcome is reported as “inactive”.
With CCSC(C)CC1CC(=O)C(C(CC)=NOC/C=C/Cl)=C(O)C1 (centres undefined) the outcome was “inactive”.
With COP(=O)(OC)O/C(=C\Cl)c1cc(Cl)c(Cl)cc1Cl the outcome was “inactive”.
With O=C1C2(Cl)C3(Cl)C4(Cl)C(Cl)(Cl)C5(Cl)C3(Cl)C1(Cl)C5(Cl)C24Cl (centres undefined) the outcome was “inactive”.
COP(=S)(OC)Oc1cc(Cl)c(Cl)cc1Cl was tested, and the outcome was “inactive”.
O=c1[nH]c(=O)[nH]c(=O)[nH]1 was tested, and the outcome was “inactive”.
Cl/C=C\C[N+]12CN3CN(CN(C3)C1)C2 was tested, and the outcome was “inactive”.
For COP(=S)(OC)Oc1ccc(Sc2ccc(OP(=S)(OC)OC)cc2)cc1, the outcome was “inactive”.
With COP(=S)(OC)Oc1ccc(S(=O)(=O)N(C)C)cc1 the outcome was “inactive”.
For Oc1c(I)cc(I)cc1I, the outcome was “inactive”.
With Cc1cc(=O)[nH]o1 the outcome was “inactive”.
COP(=O)(OC)OC was tested, and the outcome was “inactive”.
With CC(C)(C)CC(C)(C)c1ccc(O)cc1 the outcome was “inactive”.
For C[C@H]1CCCC(=O)CCC/C=C/c2cc(O)cc(O)c2C(=O)O1, the outcome was “inactive”.
Cc1ccccc1C(=O)Nc1cccc(OC(C)C)c1 was tested, and the outcome was “inactive”.
With COS(=O)(=O)c1ccc(C)cc1 the outcome was “inactive”.
C=CC(=O)OCCCCCC(C)C was tested, and the outcome was “inactive”.
For c1cc[c]([Hg][c]2ccccc2)cc1, the outcome was “inactive”.
